Screening results: PubChem, several laboratories
TWEAK-Fn14 inh: inhibitors of TWEAK-Fn14 signaling, primary screen, luciferase reporter cells, uHTS; TWEAK-stimulated Fn14 reporter cells, luciferase luminescence, 8 h; inhibition, % at 10 µM; actives 2% (n = 360,000); AID 1159606, 2016; in the data active = inhibition above about 50%
LMP1 NFkB inh: EBV LMP1-driven NF-kappaB luciferase reporter inhibitors, primary screen, cell-based, luminescence, single point. LMP1-induced NF-kappaB luciferase reporter cells. inhibition, % at 12.5 µM. actives 0.69% (n = 350,000); in the data active = inhibition above about 41%;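 also: 0% = neutral control wells and 100% = reference inhibitor control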
TROY signal inh: inhibitors of TROY-driven NF-kB signaling, primary screen, Q293 LMP1-TROYcd cells, NF-kB luciferase, uHTS; Q293 LMP1-TROYcd NF-kB luciferase reporter, 4 h; inhibition, % at 10 µM; actives 0.98% (n = 360,000);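 active = compounds whose plate-normalised and pattern-corrected inhibition of the luciferase reporter signal at the single screening dose is 50% or more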
EWS-Fli inh: EWS/Fli-driven NR0B1 reporter inhibitors, primary screen, A673 cells, NR0B1 luciferase, luminescence, MLPCN library. viability-normalised. inhibition, % at 12.6 µM. actives 0.67% (n = 350,000);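 active = mean inhibition of at least 50% after viability correction, with every replicate also passing that limit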;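 also: firefly luciferase signal divided by Alamar Blue viability fluorescence both relative to DMSO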
LGR2 inh: inhibitors of bursicon-induced LGR2 CRE-luciferase signal, primary screen, cell-based, HEK293, CRE-luciferase reporter, bursicon stimulation. bursicon-stimulated, 4 h. actives 0.35% (n = 380,000). inhibition, % at 9.99 µM. AID 720647, 2013;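 active = drop in luminescence signal, shown as inhibition above about 50% in the replicate tests, limit read from the data, passing the limit was not always enough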;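 also: agonist challenge used bursicon conditioned medium at about half maximal strength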
Starred values were filed as active, the others as inactive; ? = inconclusive; . = no result given; ! = a repeat was not active. A selection: hits, their analogues and other compounds. The true share with any hit is near 2.5%.

SMILES | TWEAK-Fn14 inh | LMP1 NFkB inh | TROY signal inh | EWS-Fli inh | LGR2 inh
Cc1ccc(C(=O)NC(=C(Cl)Cl)S(=O)(=O)c2ccccc2)cc1 | 84* | -129 | -27 | 10 | -5
Cc1cc(C(=O)COc2ccc(C#N)cc2)c(C)n1-c1ccc2c(c1)OCO2 | 89* | 9 | 1 | 12 | -9
COc1cc(C(=O)Nc2nc3ccc(C)cc3s2)ccc1OCc1c(C)noc1C | 50* | 7 | -19 | . | .
CC1=NN(C(=O)c2c(Br)cnn2C)C(O)(C(F)(F)F)C1 (stereo not given) | 72* | -13 | -4 | . | .
O=C(O)c1ccccc1C(=O)Nc1ccccc1 | 3 | -3 | 1 | . | .
COc1ccc(NC(=O)Nc2ccc3c(c2)C(=O)N([C@@H](C)CO)C[C@H](C)[C@H](CN(C)C(=O)Nc2ccc(F)cc2)OCCCC[C@H](C)O3)cc1 | . | . | . | 0 | 19
C[C@H](CO)N1C[C@H](C)[C@H](CN(C)C(=O)c2ccncc2)OCCCC[C@H](C)Oc2ccc(NS(=O)(=O)c3ccc(F)cc3)cc2C1=O | . | . | . | 7 | 9
COc1cccc(S(=O)(=O)N[C@@H]2C=C[C@H](CC(=O)NC3Cc4ccccc4C3)O[C@H]2CO)c1 | . | . | . | 4 | 3
O=C1c2ccccc2C(=O)C1c1nccc2ccccc12 | 97* | 23 | 55* | . | .
COc1ccccc1OCCC(=O)OCC(=O)NCc1ccc(F)cc1 | -6 | 69* | -5 | 0 | 8
CCCc1[nH]c2ccc(C#N)cc2c1CCC | 39 | -6 | 53* | 20 | 10
COc1cccc(/C=C/c2ccc3cccc(O)c3n2)c1OC | 82* | 0 | 48 | -50 | -54
Cc1ccc(Nc2nc(NCc3ccco3)c3ccccc3n2)cc1 | 85* | -11 | 70* | -22 | 96*
C/C(=N\Nc1ccc(C(F)(F)F)cc1[N+](=O)[O-])C(C)C | -14 | 66* | 4 | 4 | .
CC(CN1CCN(CC(C)C(=O)c2ccccc2)CC1)C(=O)c1ccccc1 (stereo not given) | 19 | 5 | -7 | 5 | 3
COc1ccccc1-c1cn(CC[C@H]2CC[C@@H](NC(=O)NC(C)C)[C@H](CO)O2)nn1 | . | . | . | -4 | 8
O=C(C[C@H]1C[C@@H]2c3cc(NS(=O)(=O)c4ccc(F)cc4)ccc3O[C@@H]2[C@H](CO)O1)NCc1ccc(Oc2ccccc2)cc1 | . | . | . | 25 | 0
C[C@@H]1CN([C@@H](C)CO)C(=O)c2cccc(NC(=O)c3nc4ccccc4s3)c2O[C@@H]1CN(C)C(=O)NC1CCCCC1 | . | . | . | -3 | 15
COC(=O)C1=C(C)N(c2ccc(Cl)cc2)/C(=C/c2cccs2)C1=O | -4 | -14 | -1 | . | -17
CCC(=O)c1ccc(OCC(=O)OCC(=O)c2cc(C)n(CC3CCCO3)c2C)cc1 (stereo not given) | -1 | -9 | -13 | -11 | -27
O=C(c1cnc(N2CCN(c3ccccn3)CC2)c2ccccc12)N1CCN(c2cccc(Cl)c2)CC1 | 91* | 29 | 46 | 27 | -6
CC(C)CC#Cc1cnc2c(c1)C(=O)N([C@H](C)CO)C[C@@H](C)[C@H](CN(C)Cc1ccccc1C(=O)O)O2 | . | . | . | 7 | -22
Cc1cccc(C)c1N(CC(=O)Nc1cc(Cl)ccc1Oc1ccccc1)S(C)(=O)=O | 10 | 0 | 52* | . | .
O=C(N[C@H]1CC[C@@H](CCNS(=O)(=O)c2cccc(Cl)c2)O[C@H]1CO)c1ccncc1 | . | . | . | 1 | 3
CN(C)c1ccc(/C=C/c2ccc3ccccc3n2)cc1 | 99* | 76* | 76* | . | 93*
SMILES | TWEAK-Fn14 inh | LMP1 NFkB inh | TROY signal inh | EWS-Fli inh | LGR2 inh
O=C(c1ccccc1)N1C[C@@H]2[C@H](c3ccccc31)[C@@H](CO)N2S(=O)(=O)c1ccccc1 | . | . | . | -4 | 5
COC(=O)c1cnc(Oc2ccc(NC(=O)NC(=O)c3c(F)cccc3Cl)cc2)cc1C(F)(F)F | -19 | 1 | 22 | 51* | -1
CCOc1ccc(NC(=O)c2cnccn2)cc1 | 45 | 20 | 3 | . | .
CC(C)c1ccccc1NC(=O)Nc1nc(C(N)Cc2ccc(C(F)(F)F)cc2)cs1 (stereo not given) | 4 | . | 1 | -5 | -30
Nc1nc2cc3c(cc2cc1C(=O)NCCc1c[nH]c2ccccc12)OCO3 | . | . | . | 59* | 11
C[C@@H]1CCCCO[C@H](CN(C)C(=O)c2ccccc2)[C@@H](C)CN([C@@H](C)CO)C(=O)c2cc(NC(=O)NC3CCCCC3)ccc2O1 | . | . | . | 1 | -11
Cc1ccc(S(=O)(=O)N(C)C[C@H]2Oc3ccc(NS(=O)(=O)c4ccc(F)cc4)cc3C(=O)N([C@H](C)CO)C[C@@H]2C)cc1 | . | . | . | 1 | -6
COCCCC/C(=N\OCCN)c1ccc(C(F)(F)F)cc1 | -7 | 68*! | -9 | 9 | 13
O=[N+]([O-])c1ccc(O)c(/C=N/Nc2ccccc2Cl)c1 | 11 | -38 | 69* | -52 | 33
Cc1cccc(C)c1-n1nnnc1C1(C)CCC(=O)N1CCc1ccccc1F (stereo not given) | 2 | . | -3 | -6 | -2
CC(=O)C1=C(C)OC(N)=C(C#N)C1c1cccc2ccccc12 (stereo not given) | 14 | -3 | 18 | -4 | 1
COc1ccccc1S(=O)(=O)N1C[C@H](O)COC[C@H]2O[C@@H](CC(=O)O)CC[C@@H]21 | . | . | . | 0 | -12
Cc1cc2nc(-c3ccc(SCC(=O)Nc4nccs4)nc3)[nH]c2cc1C | -46 | -11 | -22 | . | -6
Cn1c(=O)c2ncn(CC(=O)O)c2n(C)c1=O | -9 | ? | 52* | 4 | -16
Cc1cc(NC(c2ccc(Cl)cc2)c2ccc3cccnc3c2O)no1 (stereo not given) | -31 | 70* | 15 | . | .
C[C@@H]1CCCCO[C@H](CN(C)S(=O)(=O)c2ccc(F)cc2)[C@@H](C)CN([C@@H](C)CO)C(=O)c2cc(N(C)C)ccc2O1 | . | . | . | 3 | 15
Cc1nc([N+](=O)[O-])c(Sc2nc3ccccc3[nH]2)n1Cc1ccccc1 | 57* | 4 | 7 | . | 11
COc1ccccc1C(=O)Nc1ccc2c(c1)nc(CCNC(=O)c1ccccc1)n2C | -20 | 5 | -23 | 65* | -31
CC(C)C[C@H]1COCn2nncc2CC[C@H](Cc2ccccc2)C(=O)N1 | . | . | . | -3 | 4
O=C(/C=C/c1ccccc1)c1ccccc1 | -6 | 0 | -22 | -41 | -63
NC(=O)c1cc([N+](=O)[O-])ccc1NCc1ccc(N)cc1 | 84* | 49* | 67* | 74* | -13
O=C(CSc1nc2ccc([N+](=O)[O-])cc2[nH]1)NC1CCCCC1 | 20 | 2 | 6 | 9 | 4
Cc1cc(C)cc(NS(=O)(=O)c2cnc(Cl)c(Cl)c2)c1 | 25 | -4 | -14 | . | .
